Rows were chosen to be rich in hits. Some 21% of all compounds tested hit in one or more screens of this group.
Cycloheximide cs: Cycloheximide Counterscreen for Small Molecule Inhibitors of Shiga Toxin; max response, %; actives 12% (n = 300,000); cell reporter, cycloheximide protein synthesis inhibition counterscreen; in the data active = max response mostly above about 13%, no sharp cut-off; inactive = mostly below about 14%; note: read at 38.3 µM for the half of the compounds with a filed dose; 0% is about no effect
Shiga inhibitor: A qHTS for Small Molecule Inhibitors of Shiga Toxin; Vero cells, Shiga toxin protein synthesis inhibition reporter; inhibition, % at 38.7 µM; actives 9.2% (n = 290,000); AID 2315, 2010; in the data active = inhibition mostly above about 28%, no sharp cut-off; inactive = mostly below about 43%; note: 0% is about no effect
Sm TGR inh: qHTS Assay for the Inhibitors of Schistosoma Mansoni Peroxiredoxins; Potency, µM (titrated, usually from 114 µM), for the others: top-dose activity change, negative = inhibition, hits mostly inhibitors; actives 3% (n = 360,000); Schistosoma mansoni thioredoxin glutathione reductase (TGR), Q962Y6; purified TGR, DTNB reduction, TNB absorbance 405 nm; note: potency is the fitted concentration of half-maximal effect; % is set by controls: 0 for no effect and ±100 for the full control effect; nearly all actives have a fitted effect of over 60% in size
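Kinetic colorimetric format: TGR-catalysed, NADPH-driven DTNB reduction monitored via TNB absorbance. Enzyme dispensed at 20 nM; compound exposure 15 min at room temperature before reaction start.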
NS1 inh: qHTS Assay for Inhibitors of Influenza NS1 Protein Function; actives 0.4% (n = 270,000); Potency, µM (highest dose often 46.1 µM), inactives show top-dose activity, positive = more growth; calls by dose curve; note: potency is the fitted concentration of half-maximal effect; actives are rising curves; nearly all actives have a fitted effect of over 50% in size
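S. cerevisiae expressing influenza A NS1, grown in glucose, washed, then diluted 1:100 into pH 6.0 -URA galactose medium with 23 nl compound. Growth recovery read as OD600; NS1-free strain serves as control.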
Pf growth 48h: Primary qHTS for delayed death inhibitors of the malarial parasite plastid, 48 hour incubation; actives 5.9% (n = 310,000); P. falciparum luciferase growth in erythrocytes, 48 h; Potency, µM (doses to about 28.7 µM), for the others: at the top dose activity change, negative = inhibition, actives largely listed as inhibitors; note: potency is the fitted concentration of half-maximal effect; % is set by controls: 0 for no effect and ±100 for the full control effect
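Firefly luciferase activity from engineered P. falciparum reports growth; inhibitors lower the luminescent signal. Cultures contained 2% hematocrit erythrocytes at 0.1% final parasitemia.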
Pf growth 96h: Primary qHTS for delayed death inhibitors of the malarial parasite plastid, 96 hour incubation; actives 6.9% (n = 320,000); P. falciparum luciferase reporter growth, 96 h; Potency, µM (highest dose often 28.7 µM), for inactives: top-dose activity change, negative = inhibition, usual class: inhibitors; AID 504834, 2011; note: potency is the fitted concentration of half-maximal effect; % is set by controls: 0 for no effect and ±100 for the full control effect
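Cell-based qHTS: luciferase-tagged P. falciparum in erythrocytes (2% hematocrit, 0.05% parasitemia final) incubated with compounds for 96 hours, 37 C, 5% CO2; luciferase detection reagent then added and luminescence measured.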
Starred values were filed as active, the others as inactive; ? = inconclusive; nt = not tested or not shown; [ ] = dose if it differs, or a comment. Unless noted, calls come from the whole dose curve; as a rule, active = well fitted curve in the direction sought with a large enough effect; inconclusive = small, poorly fitted or top-dose-only effect, or another doubt; inactive = no such curve, though single readings can be large; an effect the other way counts as inactive or inconclusive.

SMILES	Cycloheximide cs	Shiga inhibitor	Sm TGR inh	NS1 inh	Pf growth 48h	Pf growth 96h
Cc1nc(N2CCN(C(=O)c3ccco3)CC2)c(C#N)c2c1CCCC2	4	15	-12%	-1%	?	?
CCc1cc2ccc(C)cc2nc1SCC(=O)NNC(=O)c1ccco1	-1	-8	6%	3%	17%	4.7µM*
Cc1ccc(O)c(N=Cc2sc3ccccc3c2Cl)c1	45*	73*	-12%	-3%	?	?
CCOC(=O)C1CCCN(Cc2ccc(OCc3ccccc3)c(OC)c2)C1 (stereo not drawn)	18*	nt	-19%	-13%	-48%	13µM*
CCCCN(Cc1cc2ccccc2[nH]c1=O)C(=O)c1cccc(Cl)c1	nt	nt	10%	nt	nt	nt
CC(C)C(=O)Nc1nc(-c2ccc3c(c2)CCN3C(=O)C2CC2)cs1	24	59*	8%	9%	-20%	-17%
CC(C)(C)n1nnnc1C(c1cccnc1)N(Cc1ccccc1)Cc1ccco1 (stereo not drawn)	-4	-11	-2%	3%	2.9µM*	1.9µM*
CCc1ccc2nc(Nc3ccc(OC)cc3OC)c(C#N)cc2c1	1	-2	49%	4%	14%	3%
O=C(NCC12CC3CC(CC(C3)C1)C2)c1cc2nc(-c3ccc(Cl)cc3)cc(C(F)(F)F)n2n1	nt	nt	5%	nt	nt	nt
CSc1nc2ccc(NS(=O)(=O)c3cccc(Cl)c3Cl)cc2s1	17*	18	-11%	23%	30%	0%
O=C(Nc1cccc(S(=O)(=O)N2CCCC2)c1)c1cc(S(=O)(=O)N2CCOCC2)ccc1F	nt	nt	4%	nt	9.3µM*	?
N#Cc1c(N)oc(-c2cccs2)c1-c1cccs1	-1	-11	-21%	-64%	9.3µM*	13µM*
Cc1ccc(C)c(C(=O)COC(=O)C(C)N2C(=O)C3C4CCC(C4)C3C2=O)c1 (stereo not drawn)	18	10	22µM*	-6%	-1%	?
COc1ccc(/C=N/Nc2ccc([N+](=O)[O-])cc2)cc1O	26*	80*	0%	-64%	0%[0.00184 µM]	17%
Cc1ccc(-c2cn3cccnc3n2)cc1NC(=O)c1c(-c2ccccc2Cl)noc1C	-3	-6	0%	-30%	?	37%
COc1cc(C(CCN2CCCC2)c2c(OC)cc(OC)c3c(C)cc(=O)oc23)cc(OC)c1OC (stereo not drawn)	-2	16	2%	3%	7.4µM*	9.3µM*
COc1ccc(CCC(=O)Nc2cc3c4c(c2)CCC(=O)N4CCC3)cc1	nt	nt	-2%	nt	?	?
O=C(O)CCCC(=O)N(Cc1ccccc1)Cc1ccccc1	-1	14	8%[11.4 µM]	13%	nt	nt
O=C(Nc1ccccc1-c1ccccc1)NC1CC2CCCC(C1)N2CCc1ccccc1 (stereo not drawn)	0	-14	0%	-9%	5.2µM*	?
Cc1nc2c(-c3ccccc3)c(C)nn2c(C)c1CCC(=O)N1CCN(c2ccc(F)cc2)CC1	nt	nt	1%	nt	nt	nt
COc1ccc(-c2c(C)nc3c(-c4ccsc4)cnn3c2N)cc1	33*	85*	-13%	3%	16%[0.00184 µM]	318%
CCCCn1c(=O)c2oc3ccccc3c2n(CC(=O)Nc2ccc(CC)cc2)c1=O	nt	nt	1%	nt	nt	nt
C/C(CCc1ccccc1)=N\NC(=S)NCCc1ccccc1	-2	-5	-1%	16%	?	?
CCOC(=O)c1cnc(Nc2nc3ccccc3o2)nc1CN1CCN(C)CC1	2	22	50µM*	0%	2%	?
N#C/C(=C\c1ccc(OCc2ccc(F)cc2)cc1)C(=O)Nc1cccc(C(=O)O)c1	3	42	10%	-46%	-3%	-1%
SMILES	Cycloheximide cs	Shiga inhibitor	Sm TGR inh	NS1 inh	Pf growth 48h	Pf growth 96h
COc1ccc(C(=O)c2cn(Cc3ccccc3)c3ccccc3c2=O)cc1OC	nt	nt	11%	nt	nt	nt
CCCn1c(NC(=O)c2ccccc2)nc2ccccc21	17	32	-17%	-113%	?	54%
CC(=O)Nc1ccc(C)cc1-c1nc2ccccc2n(Cc2cccc(Br)c2)c1=O	nt	nt	0%	nt	nt	nt
O=C(Nc1nc(-c2ccccc2)cs1)C1COc2ccccc2O1 (stereo not drawn)	8	60	1%	-9%	7%	55%
Cc1ccc(C(=O)N/N=C\c2ccc(Br)o2)o1	16	30	4%	-45%	?	-15%
COc1cccc(OC)c1C(=O)NC(=S)Nc1cc(-c2nc3ccccc3[nH]2)ccc1Cl	10	44	-6%	16%	4.1µM*	?
Cc1cccc(NC(=O)CSc2nnc(NC(=O)c3ccco3)s2)c1	26	43*	5%	nt	56%	125%
C=CCn1c(C)nnc1SCC(=O)c1[nH]c(C)c(C(C)=O)c1C	-4	2	-3%	nt	?	?
Cc1cc(OC(=O)c2ccc(Cl)cc2Cl)nc(C)n1	-1	1	56µM*	-4%	6%	37%
O=C(CSc1nnc(-c2cccnc2)n1Cc1ccccc1)N1CCOCC1	2	-10	0%	-5%	18%	1.9µM*
COc1ccc(CCN(C)C(=O)Cc2ccc(-c3ccccc3)cc2)cc1OC	22*	-7	-12%	-16%	?	?
CC1(C(=O)NCCN2CCOCC2)C=CCN1C(=O)c1ccccc1 (stereo not drawn)	26*	41*	-2%	-19%	13%	0%
C#CCOCCOCCOCCNc1nc(N2CCN(C(=O)CCCCCCCCCCNC(=O)[C@H](CCCCN)n3cc(C)nn3)CC2)nc(N2CCN(C(=O)CCCCCCCCCCNC(=O)[C@@H]([C@H](C)O)n3cc(C)nn3)CC2)n1	nt	nt	-2%	nt	2.1µM*	1.2µM*
CSc1ccccc1NC(=O)CN(C)CC(=O)Nc1ccccc1F	-2	18	3%	0%	13%	52%
COc1ccc(Cn2c(C)c(C)c(C#N)c2NC(=O)Nc2cccc(Cl)c2)cc1	14	25	-19%	4%	33%	59%
Cc1cccc(-n2cnc3sc(C)c(C)c3c2=O)c1	5	20	15%	-8%	?	-7%
CCOC(=O)c1cccc(NC(=O)CSc2nnc(-c3ccoc3C)n2CCOC)c1	9.2*	9	-29%	-5%	0%	1.2µM*
CCn1c(=O)c(C(=O)NCc2ccccn2)c(O)c2ccccc21	0	-6	0%	-154%	-16%	12µM*
COCC(=O)Nc1cc(C(=O)Nc2ccccc2)ccc1Cl	36*	107*	6%	-34%	65%	191%
CCOc1ccccc1-c1nnc2n1N=C(c1cccc(OC)c1)CS2	-6	-10	nt	nt	nt	nt
COc1ccc(OC)c2[nH]c(=O)c(CCNC(=O)c3ccc(S(=O)(=O)N(C)C)cc3)cc12	6	7	16%	-2%	7%	80%
CCOc1ccc(OCc2ccc(C(=O)N3CCCC3)o2)cc1	24*	54*	-6%	-55%	-7%	63%
COc1ccc(C2=CC3=C(Br)C(=O)C(C)(OC(=O)c4ccc(Cl)nc4)C(=O)C3=CO2)cc1 (stereo not drawn)	-2	-3	10µM*	-5%	-14%	47%
COc1ccc(-c2ccc(CCC(=O)O)n2CC(C)C)cc1	-6	1	10µM*	-4%	nt	?
CNc1oc(-c2ccccc2Cl)nc1P(=O)(c1ccccc1)c1ccccc1	1	-5	-1%	-2%	?	?
O=C(NC(=S)Nc1ccc(S(=O)(=O)N2CCCCCC2)cc1)c1cccs1	17	-8	?	-3%	0%	27%
N#Cc1c(N)sc(=S)c2c1CCCC2	-4	-14	28µM*	3%	-4%	2%

From PubChem
